# NOMO-1 viab – NOMO-1 AML cell viability reduction, primary screen, STK33 inhibitor project, CellTiter-Glo luminescence; AID 2330, 2010; 37,000 compounds, 7.5% hits; inhibition, % (concentration not given with the values); NOMO-1 AML viability, 72 h; in the data active = inhibition above about 80%; inconclusive = no clear call, values can overlap the other calls
# Hedgehog inh – Hedgehog pathway signaling inhibitors, primary screen, luminescence, Shh-LIGHT2 cells, Gli-luciferase | Shh-LIGHT2 Gli-luciferase reporter, 30 h | inhibition, % (concentration not given with the values) | 22,000 compounds, 2.1% hits | AID 2313, 2010;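 active = mean inhibition across valid replicates above about 65%, limit read from the data; inconclusive = mean under the limit, yet half or more replicates past it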;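 note: pathway switched on by Shh-conditioned medium diluted 1 in 25 in low serum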
# MITF inhib – inhibitors of MITF, primary screen, MITF inhibitor project, cell-based, luminescence; TRPM1 promoter luciferase, 24 h; inhibition, % (concentration not given with the values); 37,000 compounds, 0.28% hits; in the data active = inhibition above about 85%; inconclusive = no clear call, values can overlap the other calls; inactive = below about 68%;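 note: human melanocyte line stably carrying TRPM1 promoter luciferase reporter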
# PD-1 reverse act – activators reversing PD-1 mediated T-cell inhibition, primary screen, luminescence, primary human CD4 T cells, PD-L1 beads. 29,000 tested, under 10 active. activation, % (concentration not given with the values). AID 2316, 2010. CellTiter-Glo 96 h; call rule not given here;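 note: 0% = median vehicle wells and 100% = positive control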
# YB-1 expr inh – inhibitors of YB-1 gene expression, primary screen, cell-based, fluorescence; U2OS, qRT-PCR YB-1 vs CDIP delta delta Cp, 16 h; stronger effect = higher value; zero = DMSO, each unit about twofold; delta delta Cp (YB-1 minus CDIP) (test concentration not listed); 30,000 compounds, 0.37% hits;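 active = delta delta Cp rounded down to an integer at or above 3, about 3 SD of DMSO wells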;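 note: higher means less YB-1 transcript or more CDIP transcript relative to DMSO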
# * = called active by the depositor; ? = inconclusive; / = no result given. Shown are actives, neighbours in structure and some others; about 7.4% of the full set was active somewhere.
SMILES,NOMO-1 viab,Hedgehog inh,MITF inhib,PD-1 reverse act,YB-1 expr inh
CC(=O)OC[C@H]1O[C@@H](Oc2cc(OC(C)=O)c3c(=O)cc(-c4ccc(OC(C)=O)cc4)oc3c2)[C@H](OC(C)=O)[C@@H](OC(C)=O)[C@@H]1OC(C)=O,63,65*,-18,/,-0.013
COc1ccc(S(=O)(=O)Nc2cccc3c2O[C@@H](CN(C)Cc2ccncc2)[C@@H](C)CN([C@H](C)CO)C3=O)cc1,6,26,4,-1,-0.41
C[C@@H]1CN([C@@H](C)CO)C(=O)c2cc(NC(=O)C3CC3)ccc2O[C@H]1CN(C)S(=O)(=O)c1ccc(Cl)cc1,-1,67*,-11,-2,-0.27
C[C@@H]1CN([C@H](C)CO)C(=O)Cc2cc(NC(=O)Nc3ccc(C(F)(F)F)cc3)ccc2O[C@H]1CN(C)Cc1ccc(Oc2ccccc2)cc1,112*,/,-2,/,-0.083
O=[N+]([O-])c1ccc(NCCCn2ccnc2)nc1,-28,/,-14,1,/
O=C1NN=C(c2ccccc2)/C1=C1\OC(c2ccccc2)=CS1,139*,31,37,0,-0.29
C[C@H](CO)N1C[C@H](C)[C@H](CN(C)C(=O)Nc2ccc(C(F)(F)F)cc2)Oc2ccc(NC(=O)Nc3ccc(C(F)(F)F)cc3)cc2CC1=O,114*,19,16,/,-0.25
COc1ccc(NC(=O)Nc2ccc3c(c2)CC(=O)N([C@H](C)CO)C[C@H](C)[C@H](CN(C)S(=O)(=O)c2ccc(F)cc2)O3)cc1,126*,-48,25,/,0.051
COc1ccc(NC(=O)Nc2cccc3c2O[C@H](CN(C)Cc2ccc4c(c2)OCO4)[C@H](C)CN([C@H](C)CO)C3=O)cc1,0,-1,-41,0,0.19
O=[N+]([O-])c1cc(C(F)(F)F)ccc1Sc1nnc(CCCO)n1-c1ccccc1,29,/,3,-4,/
CS(=O)(=O)N(CC(=O)Nc1ccc(Cl)c(Cl)c1)c1ccc(Br)cc1,115*,/,116*,-14,/
COc1ccc(NC(=O)Nc2ccc3c(c2)C(=O)N([C@H](C)CO)C[C@H](C)[C@H](CN(C)Cc2ccc(Cl)c(Cl)c2)OCCCC[C@@H](C)O3)cc1,98*,23,17,-4,0.0047
C[C@H](CO)N1C[C@H](C)[C@H](CN(C)C(=O)NC2CCCCC2)Oc2ccc(NC(=O)C3CCCCC3)cc2C1=O,3,0,-10,-1,0.45
C[C@@H]1CN([C@@H](C)CO)C(=O)Cc2cc(NS(=O)(=O)c3ccccc3)ccc2O[C@@H]1CN(C)S(=O)(=O)c1ccccc1,5,4,-21,-1,-0.23
CNc1ccc(S(=O)(=O)c2ccc(NC)cc2)cc1,36,/,17,1,-0.56
C[C@H](CO)N1C[C@H](C)[C@H](CN(C)S(=O)(=O)c2ccc(Cl)cc2)Oc2c(NS(=O)(=O)c3ccc(F)cc3)cccc2C1=O,2,70*,7,/,-0.11
CC(C)c1ccc(NCC(O)CSc2ccccc2)cc1 (centres undefined),110*,-36,-25,-1,-0.4
COc1ccc(S(=O)(=O)N(CC(=O)O)c2ccc(Cl)cc2)cc1,-9,/,2,/,/
COc1ccc(NC(=O)Nc2ccc3c(c2)CC(=O)N([C@@H](C)CO)C[C@H](C)[C@@H](CN(C)Cc2ccc(Cl)c(Cl)c2)O3)cc1,46,11,9,/,-0.0048
C[C@H](CO)N1C[C@H](C)[C@@H](CN(C)Cc2ccc3c(c2)OCO3)Oc2c(NC(=O)Nc3ccc4c(c3)OCO4)cccc2C1=O,49,-50,-35,-4,0.062
C[C@H]1CN([C@@H](C)CO)C(=O)c2cc(NC(=O)Cc3ccccc3)ccc2O[C@H]1CN(C)Cc1ccncc1,92*,/,4,3,0.066
C[C@H]1CN([C@@H](C)CO)C(=O)Cc2cc(NC(=O)Cc3cn(C)c4ccccc34)ccc2O[C@H]1CN(C)Cc1ccc(C(=O)Nc2ccccc2N)cc1,120*,/,19,-2,-0.55
Cc1ccc(S(=O)(=O)N2c3ccccc3C(C)(c3ccccc3)CC2(C)C)cc1 (centres undefined),108*,57,41,-1,-0.28
C[C@H]1CN([C@@H](C)CO)C(=O)c2cccc(NC(=O)Nc3ccc(F)cc3)c2O[C@@H]1CN(C)C(=O)Nc1cccc2ccccc12,12,12,4,2,-0.1
COc1ccc(NC(=O)N(C)C[C@@H]2Oc3c(NC(=O)Nc4ccc(C(F)(F)F)cc4)cccc3C(=O)N([C@@H](C)CO)C[C@H]2C)cc1,93*,-76,27,-3,0.15
SMILES,NOMO-1 viab,Hedgehog inh,MITF inhib,PD-1 reverse act,YB-1 expr inh
C[C@H]1CN([C@@H](C)CO)C(=O)c2cccc(NC(=O)CCCCCC(=O)Nc3ccccc3N)c2O[C@H]1CN(C)Cc1ccc(-c2ccccc2)cc1,122*,/,-8,2,0.42
C[C@H]1CN([C@@H](C)CO)C(=O)c2cccc(NC(=O)NC3CCCCC3)c2O[C@@H]1CN(C)C(=O)Nc1ccc(C(F)(F)F)cc1,100*,30,15,-5,-0.13
CC(C)NC(=O)Nc1ccc2c(c1)CC(=O)N([C@H](C)CO)C[C@@H](C)[C@H](CN(C)C(=O)Nc1ccc(F)cc1)O2,4,-8,-8,/,-0.15
C[C@@H]1CN([C@@H](C)CO)C(=O)c2cc(NS(=O)(=O)c3ccc(Cl)cc3)ccc2O[C@H]1CN(C)Cc1ccc(-c2ccccc2)cc1,106*,-3,27,0,-0.012
C=CCN1C(=O)C(O)(CC(=O)c2ccc(C)o2)c2ccccc21 (centres undefined),27,/,3,/,/
COC(=O)C1CCCN1S(=O)(=O)c1ccccc1 (centres undefined),93*,-8,-3,0,-0.15
Cc1noc(C)c1S(=O)(=O)Nc1cccc2c1O[C@@H](CN(C)S(=O)(=O)c1ccc(F)cc1)[C@@H](C)CN([C@@H](C)CO)C2=O,35,30,-18,/,-0.23
C[C@H](CO)N1C[C@H](C)[C@H](CN(C)S(=O)(=O)c2cccs2)Oc2ncc(C#Cc3ccc(C(F)(F)F)cc3)cc2C1=O,/,/,/,/,6*
Cc1ccc(NC(=O)CSc2nc(-c3cccs3)cc(C(F)(F)F)n2)c([N+](=O)[O-])c1,107*,/,21,0,/
C[C@H](CO)N1C[C@H](C)[C@@H](CN(C)S(=O)(=O)c2ccc(F)cc2)Oc2c(NC(=O)Nc3ccc4c(c3)OCO4)cccc2C1=O,12,13,6,3,0.32
